Records with an inconclusive call do not appear. Active and inactive are the calls of the source. Unless noted, calls come from the whole dose curve; as a rule, active = well fitted curve in the direction sought with a large enough effect; inconclusive = small, poorly fitted or top-dose-only effect, or another doubt; inactive = no such curve, though single readings can be large; an effect the other way counts as inactive or inconclusive.
What was measured:
[1] = AP1 Signaling Pathway (AID 357; active = well fitted curve in either direction with a large enough effect, not every such curve was filed as active;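 note: ME-180 reporter cells stimulated with EGF at its EC50 level; % is set by controls: 0 for no effect and ±100 for the full control effect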); details: ME-180 AP-1-bla reporter, EGF-induced, beta-lactamase ratio, 5 h; at 7.69 µM (top of the series) unless noted
How it was run: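 A ratiometric CCF4 readout (405 nm excitation; 460 and 530 nm emission) quantified AP-1-driven beta-lactamase in ME-180 cells after 5 h with compound and EC50 EGF; AC50 values were derived for activators and inhibitors.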

[2] = biological target: Cytochrome P450 1A2 (Homo sapiens) (UniProt P05177); test: p450-cyp1a2 (AID 410; calls by dose curve; note: potency is the fitted concentration of half-maximal effect;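 for activity change, negative = inhibition: -100% = full effect of reference inhibitor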)
Sequence of Cytochrome P450 1A2 (Homo sapiens) (P05177 whole entry, looked up): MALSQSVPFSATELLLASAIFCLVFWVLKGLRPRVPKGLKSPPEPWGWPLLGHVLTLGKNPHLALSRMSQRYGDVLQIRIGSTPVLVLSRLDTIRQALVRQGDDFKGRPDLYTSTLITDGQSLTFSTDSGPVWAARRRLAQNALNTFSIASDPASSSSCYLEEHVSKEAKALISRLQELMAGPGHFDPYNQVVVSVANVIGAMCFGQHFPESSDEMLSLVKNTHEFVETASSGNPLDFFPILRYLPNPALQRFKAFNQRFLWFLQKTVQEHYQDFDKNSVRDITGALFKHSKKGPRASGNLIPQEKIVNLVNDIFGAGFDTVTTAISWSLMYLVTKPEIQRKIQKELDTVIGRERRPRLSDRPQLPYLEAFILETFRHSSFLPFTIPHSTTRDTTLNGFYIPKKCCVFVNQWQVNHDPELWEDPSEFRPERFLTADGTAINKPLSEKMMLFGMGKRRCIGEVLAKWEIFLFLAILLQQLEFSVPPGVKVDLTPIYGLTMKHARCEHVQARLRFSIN
How it was run: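 Luminescent demethylation readout: Luciferin-ME (100uM, equal to Km) turned over by 20nM CYP1A2 for 60 min at room temperature after NADPH regeneration addition, following 10 min compound preincubation. Normalization used 57 uM furafylline as full inhibition.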

[3] = NFAT Signaling Pathway (AID 444; active = well fitted curve in either direction with a large enough effect, not every such curve was filed as active;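 note: carbachol stimulus at about its EC50 of 1 µM final; % is set by controls: 0 for no effect and ±100 for the full control effect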); details: Jurkat NFAT-bla M1, carbachol, beta-lactamase ratio, 5 h; at 7.69 µM (top of the series) unless noted
How it was run: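 Jurkat cells with NFAT-driven β-lactamase reporter and co-expressed M1 receptor, stimulated with carbachol (final 1 uM, ~EC50), compound titration, 5 h at 37 °C. CCF4 loaded 1 h at RT; 460/530 nm ratio gave %activity and AC50.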

[4] = Stat Signaling Pathway (AID 446; active = well fitted curve in either direction with a large enough effect, not every such curve was filed as active;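 note: ME-180 cervical cancer cells given 40 pM IL-6 alongside compound; SIE-controlled beta-lactamase reporter measured as 460/530 nm FRET emission ratio; % is set by controls: 0 for no effect and ±100 for the full control effect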); details: ME-180 (cervical carcinoma) SIE beta-lactamase reporter, IL-6 stimulated, 5 h; at 7.69 µM (top of the series) unless noted
How it was run: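 Overnight-plated ME-180 cells bearing a STAT Inducible Element beta-lactamase reporter; 5 h co-exposure to compound and 40 pM IL-6; values normalized to 300 pM IL-6 and 125 nM JAK inhibitor controls.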

[5] = biological target: Glucocorticoid receptor (Homo sapiens) (UniProt P04150); test: GR-GFP Redistribution (AID 450;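 active = compounds whose dose series gives a full or clear partial fitted curve of increased nuclear translocation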; note: potency is the fitted concentration of half-maximal effect); details: U2OS GR-GFP nuclear translocation, laser cytometry, 2 h
Sequence of Glucocorticoid receptor (Homo sapiens) (P04150 whole entry, looked up, the tested form may be a part): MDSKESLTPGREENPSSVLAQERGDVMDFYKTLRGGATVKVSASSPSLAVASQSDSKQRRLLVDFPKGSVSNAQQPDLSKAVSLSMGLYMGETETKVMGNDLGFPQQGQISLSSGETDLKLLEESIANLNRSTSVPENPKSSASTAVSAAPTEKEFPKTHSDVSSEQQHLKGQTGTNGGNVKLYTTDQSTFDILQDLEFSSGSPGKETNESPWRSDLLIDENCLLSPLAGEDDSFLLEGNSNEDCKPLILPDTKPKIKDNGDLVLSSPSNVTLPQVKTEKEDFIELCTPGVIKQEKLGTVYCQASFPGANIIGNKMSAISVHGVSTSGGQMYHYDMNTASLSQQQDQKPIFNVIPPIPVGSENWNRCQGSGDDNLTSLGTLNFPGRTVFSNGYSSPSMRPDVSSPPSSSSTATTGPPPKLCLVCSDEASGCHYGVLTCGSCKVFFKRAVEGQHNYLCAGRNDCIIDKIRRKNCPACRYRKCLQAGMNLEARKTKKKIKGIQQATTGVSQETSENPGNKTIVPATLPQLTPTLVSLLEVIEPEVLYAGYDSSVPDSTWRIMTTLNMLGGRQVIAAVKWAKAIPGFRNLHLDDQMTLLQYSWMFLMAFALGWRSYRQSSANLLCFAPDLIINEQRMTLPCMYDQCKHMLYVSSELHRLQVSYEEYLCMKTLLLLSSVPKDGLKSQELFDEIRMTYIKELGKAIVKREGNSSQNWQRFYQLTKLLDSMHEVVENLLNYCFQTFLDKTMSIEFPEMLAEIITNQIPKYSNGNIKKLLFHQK

[6] = biological target: Glucocorticoid receptor (Homo sapiens) (UniProt P04150); test: GR-EFC Redistribution (AID 451; calls by dose curve; note: potency is the fitted concentration of half-maximal effect); details: CHO-K1 GR-EFC translocation, beta-gal luminescence, 2 h
How it was run: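 CHO-K1 cells expressing nuclear EA and GR-ED fragments of b-gal; compounds titrated up to 46 uM final, 2 h at 37 C. GR nuclear translocation read as complemented b-gal luminescence after 1 h RT detection.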

[7] = biological target: 3',5'-cyclic-AMP phosphodiesterase 4B (Homo sapiens) (UniProt Q07343); test: qHTS Assay for Inhibitors of PDE-IV (AID 607; active = well fitted activation curve with a large enough effect in the main read-out, with a control signal flat, not every such curve was filed as active; note: % of control where 0% means no effect)
How it was run: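 Live HEK293 cells with a modified cyclic nucleotide-gated (CNG) channel report intracellular cAMP via membrane-potential dye fluorescence (ex 535/em 590 nm). Endogenous PDE-IV was targeted. Compounds were tested at up to 22.9 uM final; RO 20-1724 100 uM served as control.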

[8] = biological target: Cytochrome P450 2C9 (Homo sapiens) (UniProt P11712); test: qHTS Assay for Inhibitors and Substrates of Cytochrome P450 2C9 (AID 883); note: % is set by controls: 0 for no effect and ±100 for the full control effect; nearly all actives have a fitted effect of over 60% in size
How it was run: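 10nM CYP2C9 + 100uM Luciferin-H (=KM), 25mM KPO4; cpd 10 min 37C; NADPH regen, 60 min 37C; stop/detect with P450 Glo-Buffer 20 min; luminescence. Norm. to 57uM sulphaphenazole as full inhibition.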

[9] = biological target: Cytochrome P450 2D6 (Homo sapiens) (UniProt P10635); test: qHTS Assay for Inhibitors and Substrates of Cytochrome P450 2D6 (AID 891); note: nearly all actives have a fitted effect of over 60% in size; note: potency is the fitted concentration of half-maximal effect
Sequence of Cytochrome P450 2D6 (Homo sapiens) (P10635 whole entry, looked up): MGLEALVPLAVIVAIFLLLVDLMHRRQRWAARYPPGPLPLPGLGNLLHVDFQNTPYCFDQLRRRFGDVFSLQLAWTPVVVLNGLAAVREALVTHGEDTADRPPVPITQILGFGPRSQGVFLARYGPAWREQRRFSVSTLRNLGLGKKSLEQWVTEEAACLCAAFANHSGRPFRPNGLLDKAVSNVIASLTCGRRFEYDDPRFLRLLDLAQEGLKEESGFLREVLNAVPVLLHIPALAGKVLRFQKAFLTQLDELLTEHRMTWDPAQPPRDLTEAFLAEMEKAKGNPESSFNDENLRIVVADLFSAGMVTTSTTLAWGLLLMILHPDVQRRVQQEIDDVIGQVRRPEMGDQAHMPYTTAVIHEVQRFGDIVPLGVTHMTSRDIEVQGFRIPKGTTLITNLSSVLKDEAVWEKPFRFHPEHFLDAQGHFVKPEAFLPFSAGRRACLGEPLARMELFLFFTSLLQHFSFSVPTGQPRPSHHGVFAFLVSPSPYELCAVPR
How it was run: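 Luminescent read-out of luciferin formed by 5 nM human CYP2D6 demethylating 30 uM Luciferin-ME EGE (Km level) over 60 min at room temperature after NADPH regeneration addition. Data normalized to full inhibition by 1.43 uM quinidine.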

[10] = biological target: Cytochrome P450 2C19 (Homo sapiens) (UniProt P33261); test: qHTS Assay for Inhibitors and Substrates of Cytochrome P450 2C19 (AID 899); note: nearly all actives have a fitted effect of over 60% in size; note: potency is the fitted concentration of half-maximal effect
Sequence of Cytochrome P450 2C19 (Homo sapiens) (P33261 whole entry, looked up): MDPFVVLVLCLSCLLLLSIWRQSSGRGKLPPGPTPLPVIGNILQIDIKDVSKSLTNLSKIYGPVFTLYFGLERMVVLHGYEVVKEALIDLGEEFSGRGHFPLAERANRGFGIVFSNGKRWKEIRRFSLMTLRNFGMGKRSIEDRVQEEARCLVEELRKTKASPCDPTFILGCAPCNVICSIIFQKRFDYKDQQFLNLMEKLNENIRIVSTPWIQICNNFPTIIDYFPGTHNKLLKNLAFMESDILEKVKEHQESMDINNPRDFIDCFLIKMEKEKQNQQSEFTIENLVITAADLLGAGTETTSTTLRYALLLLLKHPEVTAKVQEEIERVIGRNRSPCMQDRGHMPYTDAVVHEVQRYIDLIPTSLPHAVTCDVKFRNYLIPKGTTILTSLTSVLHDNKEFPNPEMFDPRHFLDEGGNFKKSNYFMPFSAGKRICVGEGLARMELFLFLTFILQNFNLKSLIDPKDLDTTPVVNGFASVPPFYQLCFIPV
How it was run: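 Luminescent read-out of luciferin formed from Luciferin-H EGE (10uM, equal to KM). Enzyme 5nM in 50mM KPO4; compound added, 10 min at 37C, then NADPH regenerating system for 60 min at 37C. Full inhibition defined by 57uM ketoconazole.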

[11] = biological target: Guanine nucleotide-binding protein G(i) subunit alpha-1 (Homo sapiens) (UniProt P63096); test: qHTS Assay for Inhibitors of RGS12 GoLoco Motif Activity (Green Fluorophore) (AID 879);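 note: 0% = labeled peptide with Gαi1 and full inhibition = labeled peptide alone without protein; negative values mean loss of peptide binding seen as reduced polarization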
Sequence of Guanine nucleotide-binding protein G(i) subunit alpha-1 (Homo sapiens) (P63096 whole entry, looked up): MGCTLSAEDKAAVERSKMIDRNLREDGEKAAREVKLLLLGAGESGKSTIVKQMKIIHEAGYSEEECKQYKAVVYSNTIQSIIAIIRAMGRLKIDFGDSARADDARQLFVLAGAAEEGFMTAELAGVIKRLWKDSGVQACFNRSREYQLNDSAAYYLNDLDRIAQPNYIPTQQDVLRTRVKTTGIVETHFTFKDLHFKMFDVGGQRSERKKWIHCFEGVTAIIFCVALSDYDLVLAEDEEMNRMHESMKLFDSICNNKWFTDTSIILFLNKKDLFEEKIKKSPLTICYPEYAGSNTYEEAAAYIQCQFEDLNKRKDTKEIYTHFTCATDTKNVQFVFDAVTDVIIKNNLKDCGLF
How it was run: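 A drop in FITC polarization marked displacement of the FITC-tagged RGS12 GoLoco peptide (10 nM) from Gαi1 (50 nM). Compounds were incubated 10 min at room temperature in Tris pH 7.5 buffer containing 150 mM NaCl, 0.1 mM GDP and 0.05% NP40; unlabeled peptide titration served as control.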

[12] = biological target: Cytochrome P450 3A4 (Homo sapiens) (UniProt P08684); test: qHTS Assay for Activators of Cytochrome P450 3A4 (AID 885); note: nearly all actives have a fitted effect of over 65% in size
How it was run: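 Using 20nM recombinant human CYP3A4 in potassium phosphate (200mM), substrate Luciferin-PPXE at 25uM, luminescent luciferin detection followed a 60-min RT NADPH reaction; data scaled to 57 uM ketoconazole.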

[13] = qHTS Assay for Identification of Small Molecule Agonists for Thrombopoietin (TPO) Signaling Pathway (AID 917); note: % is set by controls: 0 for no effect and ±100 for the full control effect
How it was run: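 Quantitative HTS for pathway activators: compounds were pin-transferred onto IL-3-starved Ba/F3 cells expressing human TPO receptor, TPO was added at its EC50 (26 pM final), and after 24 hrs at 37 C reporter luciferase was measured.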

[14] = biological target: Muscarinic acetylcholine receptor M1 (Rattus norvegicus) (UniProt P08482); test: qHTS Assay for Antagonists of Acetylcholine Muscarinic M1 Receptor: Kinetic Measurement of Intracellular Calcium Response (AID 943);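 note: Fluo-4 calcium signal as peak divided by basal fluorescence over 4 min; nearly all actives have a fitted effect of over 75% in size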
Sequence of Muscarinic acetylcholine receptor M1 (Rattus norvegicus) (P08482 whole entry, looked up): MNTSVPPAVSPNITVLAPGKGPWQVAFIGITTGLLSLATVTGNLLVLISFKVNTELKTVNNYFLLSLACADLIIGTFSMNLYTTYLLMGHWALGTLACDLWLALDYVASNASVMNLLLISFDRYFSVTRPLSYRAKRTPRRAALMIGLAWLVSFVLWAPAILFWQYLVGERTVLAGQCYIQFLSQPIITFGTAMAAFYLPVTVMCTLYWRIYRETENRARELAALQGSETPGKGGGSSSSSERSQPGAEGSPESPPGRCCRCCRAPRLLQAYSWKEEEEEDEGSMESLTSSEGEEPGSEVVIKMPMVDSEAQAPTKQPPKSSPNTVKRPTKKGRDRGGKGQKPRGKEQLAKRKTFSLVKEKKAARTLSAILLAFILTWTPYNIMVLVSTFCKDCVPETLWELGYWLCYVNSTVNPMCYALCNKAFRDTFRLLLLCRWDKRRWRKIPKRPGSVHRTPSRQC
How it was run: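 Antagonism measured as reduction of carbachol-evoked (EC80, 100 nM final) calcium flux in rat M1-CHO cells after 10 min compound exposure. Fluo-4 signal read kinetically; ratio of maximal to basal fluorescence.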

[15] = biological target: Muscarinic acetylcholine receptor M1 (Rattus norvegicus) (UniProt P08482); test: qHTS Assay for Antagonists of Acetylcholine Muscarinic M1 Receptor: Measurement of IP-One Response (AID 944); note: nearly all actives have a fitted effect of over 75% in size
How it was run: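 IP1 accumulation measured via TR-FRET between d2-IP1 and Eu-cryptate anti-IP1 antibody after carbachol (200 nM, EC80) stimulation for 30 min; rat M1-transfected CHO cells received compound 10 min before agonist.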

[16] = biological target: Pyruvate kinase (Leishmania mexicana) (UniProt Q27686); test: qHTS Validation Assay for Inhibitors of Leishmania Mexicana Pyruvate Kinase (AID 945);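 note: 0% = DMSO only neutral control wells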
Sequence of Pyruvate kinase (Leishmania mexicana) (Q27686 2-499 E452W): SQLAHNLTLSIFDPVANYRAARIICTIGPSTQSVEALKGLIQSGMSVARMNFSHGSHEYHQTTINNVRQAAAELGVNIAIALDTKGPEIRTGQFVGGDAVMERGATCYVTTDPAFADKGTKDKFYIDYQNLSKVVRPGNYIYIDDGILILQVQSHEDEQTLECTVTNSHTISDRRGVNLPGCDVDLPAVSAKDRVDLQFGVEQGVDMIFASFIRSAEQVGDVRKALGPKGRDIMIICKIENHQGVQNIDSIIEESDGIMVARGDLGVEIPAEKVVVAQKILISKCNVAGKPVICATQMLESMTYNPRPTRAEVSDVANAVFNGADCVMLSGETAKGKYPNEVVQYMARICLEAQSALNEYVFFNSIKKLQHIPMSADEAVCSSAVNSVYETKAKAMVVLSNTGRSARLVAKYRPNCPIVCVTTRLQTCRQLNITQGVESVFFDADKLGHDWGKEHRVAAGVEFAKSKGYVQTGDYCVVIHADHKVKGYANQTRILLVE
How it was run: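 qHTS eight-point titrations against 0.2 nM LmPYK (E451W) in imidazole buffer pH 7.2 with 0.5 mM PEP, 0.1 mM ADP; 1 h, room temperature. Readout: PKLight luminescence, normalized to neutral DMSO wells.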

[17] = biological target: Pyruvate kinase PKM (Homo sapiens) (UniProt P14618); test: qHTS Assay for Activators of Human Muscle Pyruvate Kinase (AID 954; active = well fitted curve in the direction sought with a large enough effect, not every such curve was filed as active;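 note: 0% = uninhibited enzyme and -100% = no enzyme or full thiadiazolimine inhibition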)
Sequence of Pyruvate kinase PKM (Homo sapiens) (P14618 whole entry, looked up): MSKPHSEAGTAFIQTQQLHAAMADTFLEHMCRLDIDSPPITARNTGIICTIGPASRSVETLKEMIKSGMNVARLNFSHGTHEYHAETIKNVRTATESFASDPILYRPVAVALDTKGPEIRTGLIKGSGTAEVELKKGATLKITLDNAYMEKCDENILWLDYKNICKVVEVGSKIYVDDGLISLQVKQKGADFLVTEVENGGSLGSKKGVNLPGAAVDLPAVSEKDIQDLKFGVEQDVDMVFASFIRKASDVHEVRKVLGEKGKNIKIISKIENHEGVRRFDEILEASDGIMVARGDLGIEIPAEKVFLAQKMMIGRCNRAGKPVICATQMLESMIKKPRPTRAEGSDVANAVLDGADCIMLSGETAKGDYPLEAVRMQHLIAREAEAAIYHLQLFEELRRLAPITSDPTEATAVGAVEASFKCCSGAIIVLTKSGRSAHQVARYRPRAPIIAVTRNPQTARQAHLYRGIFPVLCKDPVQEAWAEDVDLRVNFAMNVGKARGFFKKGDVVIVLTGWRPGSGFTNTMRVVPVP
How it was run: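 Screening used highly purified human pyruvate kinase M2 under submaximal activity, with PEP at its Km and ADP below Km. After an hour at room temperature, ATP was read by luciferase luminescence.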

[18] = biological target: Alpha-galactosidase A (Homo sapiens) (UniProt P06280); test: Counterscreen for Glucocerebrosidase Inhibitors: qHTS Assay for Human alpha-Galactosidase at pH 4.5 (AID 992); note: 0% is about no effect
Sequence of Alpha-galactosidase A (Homo sapiens) (P06280 whole entry, looked up): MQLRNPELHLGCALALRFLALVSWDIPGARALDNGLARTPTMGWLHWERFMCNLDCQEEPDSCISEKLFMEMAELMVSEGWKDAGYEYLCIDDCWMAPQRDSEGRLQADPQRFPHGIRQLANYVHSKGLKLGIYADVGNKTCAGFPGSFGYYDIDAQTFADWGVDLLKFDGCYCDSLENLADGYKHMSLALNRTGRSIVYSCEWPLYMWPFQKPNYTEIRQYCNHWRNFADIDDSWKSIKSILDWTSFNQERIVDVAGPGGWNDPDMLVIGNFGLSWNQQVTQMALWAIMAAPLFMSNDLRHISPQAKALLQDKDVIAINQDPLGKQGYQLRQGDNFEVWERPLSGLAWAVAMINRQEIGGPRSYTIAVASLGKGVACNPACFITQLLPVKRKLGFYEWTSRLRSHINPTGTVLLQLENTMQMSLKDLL
How it was run: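 Each compound is preincubated briefly with 2 nM enzyme before substrate addition (80 uM); plates then sit 20 min at ambient temperature, are quenched with 1M NaOH/1M glycine, and read fluorometrically.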

[19] = biological target: alpha-glucosidase (Oryza sativa, rice) (UniProt Q653V4); test: Counterscreen for Glucocerebrosidase Inhibitors: qHTS Assay for Rice alpha-Glucosidase at pH 5.0 (AID 997);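 note: 0% = full activity with enzyme and -100% = basal without enzyme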
How it was run: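 Endpoint fluorogenic assay at pH 5.0: compounds (0.7 nM to 77 uM) titrated against 4 nM rice enzyme and 400 uM 4-MU-alpha-glucoside for 20 min at room temperature; NaOH/glycine stop, read ex 365/em 440 nm, Hill-fitted AC50.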

[20] = biological target: Mitogen-activated protein kinase 10 (Mus musculus) (UniProt Q61831); test: JNK3 AlphaScreen Assay (AID 530; active = well fitted curve in either direction with a large enough effect, not every such curve was filed as active)
How it was run: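 Activity was read by AlphaScreen after JNK3-containing HepG2 lysate (cytokine pre-activated) phosphorylated biotinylated GST-cJun with 10 uM ATP at room temperature. Phospho-Ser73 cJun antibody with Protein-A acceptor beads provided detection.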

NC(N)=NCCSSCCN=C(N)N
inactive: activity change, negative = inhibition [1] -8.04% [at 38 µM] | Potency [2] | activity change, negative = inhibition [3] -8.54% [at 38 µM] | activity, negative = inhibition [4] -24.3% [at 38 µM] | Potency [5] > 46 µM | Potency [6] > 46 µM | Potency [7] | Potency [8] | Potency [9] | Potency [10]

C=C[C@@]1(C)CC(=O)[C@@]2(O)[C@@]3(C)[C@H](O)CCC(C)(C)[C@@H]3[C@H](O)[C@H](OC(C)=O)[C@]2(C)O1
inactive: activity change, negative = inhibition [1] -15.8% [at 38 µM] | Potency [2] | activity change, negative = inhibition [3] 5.97% [at 38 µM] | activity, negative = inhibition [4] 9.83% [at 38 µM] | Potency [5] > 46 µM | Potency [6] > 46 µM | outcome [11] | Potency [12] | Potency [9] | outcome [13] | Potency [14] | Potency [15] | outcome [16] | outcome [17] | outcome [18] | Potency [19]

CCNc1ncc2nc(CCc3ccccc3)c(=O)n(C)c2n1
inactive: activity change, negative = inhibition [1] -11.6% | activity change, negative = inhibition [3] -7.02% | activity, negative = inhibition [4] -0.83% | Potency [5] > 9.22 µM | Potency [6] > 46 µM | Potency [20] | Potency [12]
active: Potency [2] 2.51 µM | Potency [9] 1.58 µM | Potency [10] 2.51 µM

CCn1cc(C(=O)O)c(=O)c2ccc(Cc3ccccc3)nc21
inactive: activity change, negative = inhibition [1] -7.45% [at 38 µM] | Potency [2] | activity change, negative = inhibition [3] 2.79% [at 38 µM] | activity, negative = inhibition [4] 8.13% [at 38 µM] | Potency [5] > 46 µM | Potency [6] > 46 µM | Potency [8] | Potency [9] | Potency [10]

Nc1ncnc2c1ncn2[C@@H]1O[C@@H](C(=O)NC2CC2)[C@H](O)[C@@H]1O
inactive: activity change, negative = inhibition [1] -9.63% [at 38 µM] | Potency [2] | activity change, negative = inhibition [3] -15.3% [at 38 µM] | activity, negative = inhibition [4] -7% [at 38 µM] | Potency [5] > 46 µM | Potency [6] > 46 µM | Potency [20] | outcome [11] | Potency [12] | outcome [13] | Potency [14] | Potency [15] | outcome [16] | outcome [17] | outcome [18] | Potency [19]

N[C@@H]1C=CC=C(C(=O)O)C1
inactive: activity change, negative = inhibition [1] -1.23% [at 38 µM] | Potency [2] | activity change, negative = inhibition [3] 5.33% [at 38 µM] | activity, negative = inhibition [4] 16.2% [at 38 µM] | Potency [5] > 46 µM | Potency [6] > 46 µM | Potency [7] | outcome [11] | outcome [13] | Potency [14] | outcome [16] | outcome [17] | outcome [18] | Potency [19]
